# Measured values as given in PubChem BioAssay (NCI).
# This is part of a sample that, as a whole, favours compounds with a hit. Of some 83,000 tested, about 20% had one in any assay.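 Negative percent growth values reflect cell death: -40 means 40% of the cells present at the start died, and -100 means all died.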 Values without a mark were called inactive. Calls of active or inactive are those of the source. How the source made its calls: active means growth percent below 10; inactive means the rest.
# Assays:
# Assay in all cases: NCI-60 one-dose screen, 48 h (100 = growth as untreated, 0 = no growth, -100 = all killed)
# Conditions in all cases: 10 µM unless noted
# DU-145 prostate = test system: DU-145 prostate
# K-562 leukemia = test system: K-562 leukemia
# MALME-3M melanoma = test system: MALME-3M melanoma
# MDA-MB-231 breast = test system: MDA-MB-231 breast
# SF-268 CNS = test system: SF-268 CNS
# SF-295 CNS = test system: SF-295 CNS
# SF-539 CNS = test system: SF-539 CNS
# UACC-257 melanoma = test system: UACC-257 melanoma
# M14 melanoma = test system: M14 melanoma
# RXF 393 renal = test system: RXF 393 renal
Compound,growth (DU-145 prostate),growth (K-562 leukemia),growth (MALME-3M melanoma),growth (MDA-MB-231 breast),growth (SF-268 CNS),growth (SF-295 CNS),growth (SF-539 CNS),growth (UACC-257 melanoma),growth (M14 melanoma),growth (RXF 393 renal)
C#CCn1cc(C=C2C(=O)NC(=S)NC2=O)c2cc(Cl)ccc21,3.03% (active),15%,43.5%,-26.1% (active),6.45% (active),46.4%,-57.2% (active),61.7%,44.4%,
Cn1ncc2c(Nc3ccccc3Cl)nc(Cl)nc21,139%,,122%,87%,114%,103%,102%,128%,124%,
CN1CCN(C(=O)[C@]2(C)CC[C@]3(C)CC[C@]4(C)C(=CC(=O)[C@@H]5[C@@]6(C)CCC(=O)NC(C)(C)[C@@H]6CC[C@]54C)[C@@H]3C2)CC1,97.6%,,95.9%,107%,94.3%,98.3%,92%,103%,105%,
COc1ccc(/C=C/c2n[nH]c3ccc(N4CCOC4=O)cc23)cc1,14.7%,,59.9%,14.6%,13%,32.8%,-1.43% (active),38.4%,26.9%,
O=C(Nc1sc2c(c1C(=O)O)CCCC2)c1cccc(C(F)(F)F)c1,94.2%,,99.9%,94%,94.9%,85.1%,93.4%,80.7%,98.8%,
O=C1Nc2c(ccc(Cl)c2Cl)/C1=C/c1ccccn1,104%,,85.5%,84.7%,84.8%,107%,92.8%,-20.9% (active),69.9%,
Cc1cccc(Oc2ccc(Nc3ncnc4ccc(NC(=O)CN(C)C)cc34)cc2Cl)c1,34.5%,-8.94% (active),25.9%,41.1%,54.8%,58.4%,59.9%,81.8%,-77.1% (active),
Cc1ccc2nc3c(cc2c1)CSc1nnc(-c2ccc[nH]c2=S)n1N3,113%,93%,97.7%,93.4%,89.5%,108%,97.3%,103%,93%,
Cc1ccc2[nH]c(=O)cc(-n3nncc3COc3ccc(C=O)cc3)c2c1,105%,,100%,101%,102%,104%,99.4%,116%,103%,
CCC(=O)c1ccc(O)c(OC)c1,113%,,104%,92%,104%,105%,111%,85.7%,101%,111%
CCCOc1nc(SCCC)nc2c1cnn2-c1ccccc1,110%,,119%,105%,87.7%,108%,98.4%,113%,109%,
NC(=O)c1ccc[n+](CC(=O)N2CCN(c3cc4c(cc3F)c(=O)c(C(=O)O)cn4C3CC3)CC2)c1,96.4%,,6.59% (active),99.8%,76.7%,108%,88.6%,89.4%,76.4%,
C=C(C)[C@@H]1CC[C@]2(C(=O)NCCCN(CCC#N)CCC#N)CC[C@]3(C)[C@H](CC[C@@H]4[C@@]5(C)CCC(=O)C(C)(C)[C@@H]5CC[C@]43C)[C@@H]12,105%,,105%,103%,94.6%,99.8%,94.2%,91.4%,99%,
CCOC(=O)c1c(SC)nn(-c2cc(=O)[nH]c3ccc(Br)cc23)c1N,94.6%,,105%,110%,90.7%,107%,102%,112%,109%,
O=C(O)c1ccc[n+](CC(=O)N2CCN(c3cc4c(cc3F)c(=O)c(C(=O)O)cn4C3CC3)CC2)c1,96.1%,,-34% (active),98.3%,70.1%,116%,69.1%,80.1%,64.6%,
CC1=CC[C@@H]2CC[C@]3(C)[C@H](CC[C@@H]4[C@@]5(C)CCCNC(C)(C)[C@@H]5CC[C@]43C)[C@H]2[C@@H]1C,-7.26% (active),,3.21% (active),-7.94% (active),40.2%,-35.2% (active),77.5%,76.7%,15.5%,
COc1cc2nnn3c4ncccc4c(N=O)c3c2cc1OC,102%,,91.2%,78.6%,30.3%,111%,98.6%,76.1%,104%,
O=C(N/N=C/c1cccc(O)c1)c1ccccc1Nc1cccc(C(F)(F)F)c1,88.7%,,76.3%,73.8%,69.5%,52.2%,103%,64.9%,58.8%,
CC(=O)OCCCCCNc1ccccc1,106%,,103%,98%,99.4%,110%,94.2%,110%,113%,123%
COc1ccc(C(O)c2cc3c(N)c(C(=O)Nc4cccc(OC)c4)sc3nc2C)cc1 (stereo not drawn),6.75% (active),7.83% (active),52.3%,12.1%,27%,3.76% (active),-12% (active),49.7%,11.8%,
Clc1nc(Nc2ccccc2)nc(Nc2ccccc2)n1,101%,,111%,88.8%,103%,100%,100%,130%,118%,117%
CC(C)Cc1ccc(C(C)C(=O)NCc2ccc(Cn3c(=O)sn(-c4ccc(Cl)cc4)c3=O)cc2)cc1 (stereo not drawn),84.4%,,79.2%,66.1%,79.9%,80.9%,63%,81.1%,84.7%,
COc1ccc(C2=C(c3ccccc3)c3ccc(OC(C)=O)cc3OC2(C)C)cc1,105%,,107%,68.2%,102%,72.3%,102%,145%,110%,95.8%
Nc1nc(SN=Nc2ccc(S(N)(=O)=O)cc2)c2[nH]cnc2n1,15%,,24.6%,16.9%,19.8%,12.6%,14.9%,8.28% (active),11.1%,-6.34% (active)
COc1ccc(-c2nc(SC)nc(N3CCOCC3)c2C#N)cc1,106%,97.5%,102%,92.2%,92.4%,98.8%,86.5%,112%,111%,
CCN(CCNc1cc(OC)cc2cccnc12)CCc1ccccc1,101%,,108%,70.7%,84%,83.5%,97.6%,77.8%,93.4%,
